Results on 21 compounds are retold here after PubChem BioAssay (NCATS).

The target in test [1] is Cytochrome P450 2C9 (Homo sapiens) (UniProt P11712). As to the kind of experiment: qHTS Assay for Inhibitors and Substrates of Cytochrome P450 2C9 (AID 883). Note: nearly all actives have a fitted effect of over 60% in size. Note: potency is the fitted concentration of half-maximal effect. In outline: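 CYP2C9 deoxyluciferin hydroxylation, 37C, 60 min with NADPH regeneration; 10nM enzyme, 100uM Luciferin-H (KM). Glo detection reagent stopped reaction; luminescence normalized to sulphaphenazole (57uM) full inhibition.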
Sequence of Cytochrome P450 2C9 (Homo sapiens) (P11712 whole entry, looked up): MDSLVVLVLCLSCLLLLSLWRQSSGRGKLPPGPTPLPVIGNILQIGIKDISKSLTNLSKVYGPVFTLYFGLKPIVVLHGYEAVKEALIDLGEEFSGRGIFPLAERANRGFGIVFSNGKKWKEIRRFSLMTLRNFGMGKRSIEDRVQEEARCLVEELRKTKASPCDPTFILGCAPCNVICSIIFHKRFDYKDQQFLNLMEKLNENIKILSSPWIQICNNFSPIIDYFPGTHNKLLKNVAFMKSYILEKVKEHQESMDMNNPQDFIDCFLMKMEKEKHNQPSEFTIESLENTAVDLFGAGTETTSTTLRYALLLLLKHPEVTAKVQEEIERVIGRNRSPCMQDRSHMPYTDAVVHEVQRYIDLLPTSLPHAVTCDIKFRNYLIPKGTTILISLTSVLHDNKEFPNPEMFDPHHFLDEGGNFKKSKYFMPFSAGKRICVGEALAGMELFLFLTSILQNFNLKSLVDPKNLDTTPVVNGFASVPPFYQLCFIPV
(In general: qHTS replaces the single test concentration by a dilution series.)

Test [2] addresses Cytochrome P450 3A4 (Homo sapiens) (UniProt P08684). As to the kind of experiment: qHTS Assay for Inhibitors and Substrates of Cytochrome P450 3A4 (AID 884). Note: nearly all actives have a fitted effect of over 50% in size. Note: potency is the fitted concentration of half-maximal effect. The procedure, abridged: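 20 nM human CYP3A4 with 25 uM Luciferin-PPXE (at KM) in 200 mM KPO4, preincubated 10 min with compound; NADPH regeneration started a 60 min RT reaction. Luciferin detected by luminescence, normalized to 57 uM ketoconazole as full inhibition.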

Test [3] addresses Cytochrome P450 2D6 (Homo sapiens) (UniProt P10635). As to the kind of experiment: qHTS Assay for Inhibitors and Substrates of Cytochrome P450 2D6 (AID 891). Note: nearly all actives have a fitted effect of over 60% in size. Note: potency is the fitted concentration of half-maximal effect. In outline:
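Human CYP2D6 (5 nM) with 30 uM Luciferin-ME EGE (at Km) in 100 mM KPO4, compound preincubated 10 min, then NADPH regeneration system for 60 min at room temperature. Luciferin read by luminescence; normalized to 1.43 uM quinidine.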

Test [4] is described as follows: Confirmation and Secondary Assay for Modulators of Hemoglobin Beta Chain Splicing at IVS2 654 locus (AID 910).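 Note: per-well total GFP intensity by laser scanning cytometry after 2-day treatment; % of control where 0% means no effect.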 In outline: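 HeLa cells stably carrying EGFP interrupted by mutant beta-globin IVS2-654 intron (CMV-driven) were treated with compound for 2 days at 37C; corrected splicing was scored as total peak GFP intensity per well (488 nm excitation, 500-520 nm emission).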

The nature of test [5]: Confirmation and Secondary Assay for Modulators of Hemoglobin Beta Chain Splicing at IVS2 705 locus (AID 930).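 Note: HeLa cells stably expressing the EGFP-705 splicing reporter; GFP fluorescence per well restored by corrected splicing of the IVS2-705 intron in EGFP; series mostly up to about 46 µM; % of control where 0% means no effect.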 The procedure, abridged:
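Stable HeLa line with EGFP disrupted by mutant beta-globin intron 2 (705). Overnight attachment, then 2 days of compound at 37C, 5% CO2. Signal: peak GFP intensity summed over objects 5-250 µm.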

The target in test [6] is Cytochrome P450 3A4 (Homo sapiens) (UniProt P08684). In words: qHTS Assay for Activators of Cytochrome P450 3A4 (AID 885). Note: nearly all actives have a fitted effect of over 65% in size. In outline: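 20nM CYP3A4 + 25uM Luciferin-PPXE (=KM), 200mM KPO4; cpd 10 min RT; NADPH regen, 60 min RT; stop w/ detection buffer, 20 min; luminescence. Normalized to 57 uM ketoconazole.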
Sequence of Cytochrome P450 3A4 (Homo sapiens) (P08684 whole entry, looked up): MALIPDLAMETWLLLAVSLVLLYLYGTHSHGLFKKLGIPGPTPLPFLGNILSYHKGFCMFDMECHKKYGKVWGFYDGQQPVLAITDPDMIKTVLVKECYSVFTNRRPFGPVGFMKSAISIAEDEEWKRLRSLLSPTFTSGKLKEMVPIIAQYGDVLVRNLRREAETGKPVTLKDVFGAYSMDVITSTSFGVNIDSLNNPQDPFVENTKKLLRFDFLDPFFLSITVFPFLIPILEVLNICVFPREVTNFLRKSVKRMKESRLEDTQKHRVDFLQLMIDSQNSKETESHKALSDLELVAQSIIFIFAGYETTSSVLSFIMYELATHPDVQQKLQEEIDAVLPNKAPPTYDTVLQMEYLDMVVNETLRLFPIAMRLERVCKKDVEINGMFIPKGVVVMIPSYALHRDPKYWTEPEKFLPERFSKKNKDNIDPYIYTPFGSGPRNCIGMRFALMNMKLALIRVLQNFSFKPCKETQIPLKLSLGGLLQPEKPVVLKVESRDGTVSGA
Test [7] has as its target Guanine nucleotide-binding protein G(i) subunit alpha-1 (Homo sapiens) (UniProt P63096). As to the kind of experiment: qHTS Assay for Inhibitors of RGS12 GoLoco Motif Activity (Green Fluorophore) (AID 879).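 Note: 0% = labeled peptide with Gαi1 and full inhibition = labeled peptide alone without protein; negative values mean loss of peptide binding seen as reduced polarization.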 The procedure, abridged: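 Fluorescence polarization assay: 50 nM Gαi1 with 10 nM FITC-labeled RGS12 GoLoco peptide in 10 mM Tris pH 7.5, 150 mM NaCl, 0.1 mM GDP, 0.05% NP40, 10 min at room temperature with compound.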

Test [8] is described as follows: qHTS Assay for Identification of Small Molecule Agonists for Thrombopoietin (TPO) Signaling Pathway (AID 917). Note: % is set by controls: 0 for no effect and ±100 for the full control effect. The procedure, abridged:
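Murine Ba/F3 cells stably expressing human TPO receptor and a Glycoprotein IIb promoter–luciferase reporter were IL-3-starved overnight, then treated with compounds plus TPO (26 pM final, its EC50) for 24 hrs at 37 C; luminescence was read.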

Test [9] concerns the target Muscarinic acetylcholine receptor M1 (Rattus norvegicus) (UniProt P08482). In words: qHTS Assay for Antagonists of Acetylcholine Muscarinic M1 Receptor: Measurement of IP-One Response (AID 944). Note: nearly all actives have a fitted effect of over 75% in size. In outline: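 Steps: plate transfected CHO-M1 cells overnight; add test compound, 10 min; add carbachol (200 nM, EC80) in stimulation buffer with LiCl; incubate 30 min; add labelled IP1 tracer and anti-IP1 antibody in lysis buffer; read HTRF after 10 min.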

The target in test [10] is Pyruvate kinase (Leishmania mexicana) (UniProt Q27686). As to the kind of experiment: qHTS Validation Assay for Inhibitors of Leishmania Mexicana Pyruvate Kinase (AID 945).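 Note: 0% = DMSO only neutral control wells.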 The procedure, abridged: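 Mutant LmPYK (E451W), 0.2 nM, plus 0.5 mM PEP and 0.1 mM ADP in 50 mM imidazole pH 7.2 containing 0.01% Tween 20 and 0.05% BSA. Incubated 1 h at room temperature; luminescence via PKLight, normalized to DMSO.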
Sequence of Pyruvate kinase (Leishmania mexicana) (Q27686 2-499 E452W): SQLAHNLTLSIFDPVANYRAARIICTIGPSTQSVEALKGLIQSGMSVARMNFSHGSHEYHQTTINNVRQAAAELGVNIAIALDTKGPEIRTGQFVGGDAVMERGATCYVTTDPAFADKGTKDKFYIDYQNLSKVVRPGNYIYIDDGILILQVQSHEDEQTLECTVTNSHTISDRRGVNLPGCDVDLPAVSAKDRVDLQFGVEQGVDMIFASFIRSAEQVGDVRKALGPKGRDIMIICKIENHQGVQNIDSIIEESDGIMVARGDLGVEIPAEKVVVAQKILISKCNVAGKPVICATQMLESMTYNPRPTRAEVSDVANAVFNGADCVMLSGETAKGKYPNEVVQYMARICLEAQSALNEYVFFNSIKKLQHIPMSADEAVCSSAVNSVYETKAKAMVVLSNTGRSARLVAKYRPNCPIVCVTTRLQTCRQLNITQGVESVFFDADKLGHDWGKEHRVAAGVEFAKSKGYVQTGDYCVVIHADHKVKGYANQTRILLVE

Test [11] in a line: qHTS Assay for Identification of Small Molecule Antagonists for NFkB Signaling Pathway (AID 895; active = well fitted inhibition curve with a large enough effect in the signal ratio, with a control signal flat, not every such curve was filed as active; the % refers to the signal ratio; note: potency is the fitted concentration of half-maximal effect). The procedure, abridged:
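NFkB-bla ME-180 cervical carcinoma cells with beta-lactamase reporter under NFkB response element; compounds added, then TNF alpha at 10 pM final (EC50), 5 h at 37 C. LiveBLAzer substrate 2 h, room temperature; emission 460/530 nm at 405 nm excitation.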

A short description of test [12]: qHTS Assay for Identification of Small Molecule Antagonists for Thrombopoietin (TPO) Signaling Pathway (AID 918). Note: potency is the fitted concentration of half-maximal effect; nearly all actives have a fitted effect of over 60% in size. Conditions: TPO-dependent cell signaling reporter, antagonist mode. In outline: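 First, Ba/F3 reporter cells expressing human TPO receptor were held overnight without IL-3. Next, compound and 26 pM TPO were added. After 24 hrs incubation at 37 C, luciferase luminescence under the Glycoprotein IIb promoter was recorded.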

Test [13] has as its target Cytochrome P450 2C19 (Homo sapiens) (UniProt P33261). As to the kind of experiment: qHTS Assay for Inhibitors and Substrates of Cytochrome P450 2C19 (AID 899). Note: potency is the fitted concentration of half-maximal effect; nearly all actives have a fitted effect of over 60% in size. The procedure, abridged:
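In 50mM KPO4, the reaction held 5nM enzyme and KM-level (10uM) Luciferin-H EGE; it ran 60 min at 37C after NADPH regeneration and a 10 min compound preincubation. Luminescence values were scaled to 57uM ketoconazole as complete inhibition.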

Test [14] in a line: qHTS Assay for Identification of Small Molecule Agonists for Hypoxia Response Element Signaling Pathway (AID 914; active = well fitted activation curve with a large enough effect in the signal ratio, with a control signal flat, not every such curve was filed as active; the % refers to the signal ratio; note: % of control where 0% means no effect). Conditions: ME-180 (cervical carcinoma) HRE-bla reporter, beta-lactamase ratio, CoCl2, 17 h; stronger effect = higher value. In outline:
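Reporter activity (beta-lactamase, CCF4 460nm/530nm ratio) in HRE-bla ME-180 cells is recorded after 17 h compound exposure with EC50 CoCl2 at 37 degrees Celsius. AC50 values come from titration data.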

Test [15] addresses Muscarinic acetylcholine receptor M1 (Rattus norvegicus) (UniProt P08482). In words: qHTS Assay for Antagonists of Acetylcholine Muscarinic M1 Receptor: Kinetic Measurement of Intracellular Calcium Response (AID 943).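 Note: Fluo-4 calcium signal as peak divided by basal fluorescence over 4 min; series mostly up to about 35 µM; nearly all actives have a fitted effect of over 75% in size.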 In outline: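 Intracellular calcium flux, recorded with Fluo-4 in a kinetic plate reader, served as signal; the response to carbachol at EC80 (100 nM final) was taken as maximal over minimal fluorescence after a 10 min compound pre-incubation in rat M1-CHO cells.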

“And” between values parts separate entries of the source, which are not always exact repeats. Equal values may be shown once. Results filed as inconclusive are left out. A structure can be active in one record and inactive in another. The source made the active and inactive calls. Unless noted, calls come from the whole dose curve; as a rule, active = well fitted curve in the direction sought with a large enough effect; inconclusive = small, poorly fitted or top-dose-only effect, or another doubt; inactive = no such curve, though single readings can be large; an effect the other way counts as inactive or inconclusive.

Sequence of Guanine nucleotide-binding protein G(i) subunit alpha-1 (Homo sapiens) (P63096 whole entry, looked up): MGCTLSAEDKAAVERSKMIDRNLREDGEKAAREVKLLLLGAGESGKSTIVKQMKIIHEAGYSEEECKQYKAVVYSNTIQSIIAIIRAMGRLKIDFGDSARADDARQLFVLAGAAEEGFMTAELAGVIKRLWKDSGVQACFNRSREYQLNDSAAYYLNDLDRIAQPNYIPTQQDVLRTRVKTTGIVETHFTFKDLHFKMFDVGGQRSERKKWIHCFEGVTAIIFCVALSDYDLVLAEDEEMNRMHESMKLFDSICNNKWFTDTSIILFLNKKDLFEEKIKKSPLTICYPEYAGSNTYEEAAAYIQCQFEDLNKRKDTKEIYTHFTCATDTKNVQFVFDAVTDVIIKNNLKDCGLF
Sequence of Cytochrome P450 2D6 (Homo sapiens) (P10635 whole entry, looked up): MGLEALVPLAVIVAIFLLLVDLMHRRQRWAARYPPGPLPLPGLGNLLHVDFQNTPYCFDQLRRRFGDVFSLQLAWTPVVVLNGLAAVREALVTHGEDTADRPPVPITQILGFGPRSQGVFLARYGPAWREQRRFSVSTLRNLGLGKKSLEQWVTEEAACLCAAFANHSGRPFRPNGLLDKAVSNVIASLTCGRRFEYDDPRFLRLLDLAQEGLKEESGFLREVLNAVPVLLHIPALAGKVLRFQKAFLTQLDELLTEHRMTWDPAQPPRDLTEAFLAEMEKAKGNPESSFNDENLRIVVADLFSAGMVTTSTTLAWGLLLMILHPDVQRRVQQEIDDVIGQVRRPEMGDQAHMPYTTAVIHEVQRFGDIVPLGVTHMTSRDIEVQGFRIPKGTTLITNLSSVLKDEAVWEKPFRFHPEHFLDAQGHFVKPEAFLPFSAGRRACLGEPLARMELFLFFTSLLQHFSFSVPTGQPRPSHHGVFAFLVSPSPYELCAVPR
Sequence of Cytochrome P450 2C19 (Homo sapiens) (P33261 whole entry, looked up): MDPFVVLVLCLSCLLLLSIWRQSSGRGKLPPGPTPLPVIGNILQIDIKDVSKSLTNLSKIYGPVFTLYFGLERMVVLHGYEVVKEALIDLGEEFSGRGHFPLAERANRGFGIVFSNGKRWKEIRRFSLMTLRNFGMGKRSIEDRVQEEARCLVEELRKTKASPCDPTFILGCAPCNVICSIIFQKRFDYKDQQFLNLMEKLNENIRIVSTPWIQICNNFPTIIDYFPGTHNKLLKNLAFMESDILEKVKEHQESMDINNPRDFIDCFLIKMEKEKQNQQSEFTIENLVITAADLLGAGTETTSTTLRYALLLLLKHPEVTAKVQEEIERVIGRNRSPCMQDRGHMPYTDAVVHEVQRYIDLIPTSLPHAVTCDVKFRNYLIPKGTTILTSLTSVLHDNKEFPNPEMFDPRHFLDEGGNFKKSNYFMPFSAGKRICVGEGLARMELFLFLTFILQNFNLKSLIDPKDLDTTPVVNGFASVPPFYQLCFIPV
Sequence of Muscarinic acetylcholine receptor M1 (Rattus norvegicus) (P08482 whole entry, looked up): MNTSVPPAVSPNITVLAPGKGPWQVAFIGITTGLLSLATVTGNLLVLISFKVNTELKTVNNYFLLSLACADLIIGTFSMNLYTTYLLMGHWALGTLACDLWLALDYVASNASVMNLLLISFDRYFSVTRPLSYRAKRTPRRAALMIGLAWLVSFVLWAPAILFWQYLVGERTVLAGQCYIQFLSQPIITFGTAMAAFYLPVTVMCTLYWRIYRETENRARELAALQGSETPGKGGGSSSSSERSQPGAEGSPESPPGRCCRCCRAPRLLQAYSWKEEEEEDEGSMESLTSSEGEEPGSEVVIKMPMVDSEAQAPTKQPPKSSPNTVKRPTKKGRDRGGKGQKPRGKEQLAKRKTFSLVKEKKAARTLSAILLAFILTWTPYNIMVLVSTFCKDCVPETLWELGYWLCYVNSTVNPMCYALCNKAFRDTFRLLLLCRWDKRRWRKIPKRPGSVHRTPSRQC

As for `CCCCCCCCCCCC1=C(O)C(=O)C=C(O)C1=O`, the Potency in test [1] was 25.1 µM (active); in [3], “inactive and 2 µM (active)”. For the same compound, in test [2], the Potency result was “inactive”. Also, the result in test [4] and in test [5] was inactive.
In the case of `c1ccc2c(Cc3c[nH]c4ccccc34)c[nH]c2c1`, the call in [6], in [4] and in test [5] was inactive.
For the compound `Nc1ncnc2c1ncn2[C@@H]1O[C@H](CO)C[C@@H]1O`, in [2], the Potency entry was “inactive”.
Take `O=C1C(Cl)=C(NCCN2CCOCC2)C(=O)c2ncccc21`: the Potency in test [2] was 2.51 µM (active). In addition, the result in [6] was inactive.
As to `CCN(CC)CCNC(=O)c1ccc(N)cc1`, the result in test [7], in test [4], in test [5] and in test [9] was inactive. Besides, the Potency entry in [8] and in test [10] was “inactive” throughout.
In the case of `COc1ccc(Cc2nccc3cc(OC)c(OC)cc23)cc1OC`, in [7], the outcome was inactive. Also, the Potency result in test [10] is “inactive”.
`CC1(C)CCC2=C(O1)c1ccccc1C(=O)C2=O`: in test [7], the compound was called inactive. For the same compound, the Potency in [11] was 8.91 µM (active); in test [12] it was 1.58 µM (active). Besides, the Potency entry in test [10] is “inactive”.
Take `O=c1cc(-c2ccccc2)oc2cc(O)cc(O)c12`: the Potency in [2] was 7.94 µM (active) and inactive and 2.51 µM (active); in [13], 0.794 µM (active). Besides, the compound was called inactive in test [6], in test [4] and in test [5].
For `COc1cc(O)c2c(c1)C(=O)c1cc(C)cc(O)c1C2=O`, the Potency entry in [2] was “inactive”. Further, the call in test [4] and in test [5] was inactive.
As to `Cc1cccc(C)c1OCC(C)N` (configuration not stated), the call in [4] and in test [5] was inactive.
As for `O=C(O)CCc1nc(-c2ccccc2)c(-c2ccccc2)o1`, the outcome in [7], in [4] and in test [5] was inactive. Further, the Potency result in test [8] and in test [10] was “inactive” each time.
With `CS(=O)c1ccc(-c2nc(-c3ccc(F)cc3)c(-c3ccncc3)[nH]2)cc1` (configuration not stated), the Potency in test [1] was 2 µM (active); in test [13], 0.0398 µM (active). Also, in test [6], the call was inactive.
With `COc1ccc(-c2coc3cc(O)cc(O)c3c2=O)cc1`, in [1], the Potency entry was “inactive”. Further, the Potency in [2] is 20 µM (active); in [3], 31.6 µM (active); in test [13], 7.94 µM (active). In addition, the compound was called inactive in [6], in test [4] and in [5].
`C[C@]12CCC3c4ccc(O)cc4CCC3C1CCC2=O` (some centres not stated): the compound was classed as inactive in [4] and in test [5].
Consider `NC(N)=Nc1nc(CSCC/C(N)=N/S(N)(=O)=O)cs1`, for which the call in test [7] was inactive. For the same compound, the Potency entry in [8] and in test [10] was “inactive” in each case.
In the case of `O=c1cc(-c2ccccc2)oc2cc(O)c(O)c(O)c12`, the Potency is 5.01 µM (active) in test [1], 31.6 µM (active) in test [3] and 5.01 µM (active) in [13]. Moreover, the compound was classed as inactive in test [6] and in test [4].
As for `COc1ccc(C2Sc3ccccc3N(CCN(C)C)C(=O)C2OC(C)=O)cc1` (configuration not stated), the compound was called inactive in [4] and in [5].
For the compound `CC(C)(C)c1ccc(C(O)CCCN2CCC(C(O)(c3ccccc3)c3ccccc3)CC2)cc1` (configuration not stated), the result in test [7] was inactive. For the same compound, in [14], the activation is 3.01% (inactive). Further, in test [12], the Potency was 2.51 µM (active). In test [10], the Potency result is “inactive”.
`CC(C)NCC(O)COc1cccc2[nH]ccc12` (configuration not stated): the call in test [7], in test [4] and in test [5] was inactive. For the same compound, the Potency result in test [8] and in test [10] was “inactive” throughout.
As for `O=C1C[C@@H](c2ccc(O)cc2)Oc2cc(O)cc(O)c21`, the Potency result in test [3] was “inactive”.
For the compound `COCCCCC(=NOCCN)c1ccc(C(F)(F)F)cc1`, the compound was called inactive in [6], in test [15] and in test [9]. Moreover, the Potency in [3] is 3.98 µM (active); in [13] it was 0.0631 µM (active). The Potency result in [8] and in [10] was “inactive” each time.
